# Reference: ChEMBL document CHEMBL3988442, “University of Dundee, Small-Polar-MMV Screening Library” (2021)
# Hit rate of the full screen: of about 48,000 compounds, about 13,000 (27%) showed an effect of 50% or more. This is one part of the list.
# System: Wolbachia pipientis
# Test: Anti-Wolbachia Cell-Based Screen
# Assay type: functional
# Design: scale not given: in the data most compounds retested in dose-response had high values
# Details: 5 µM
row,Structure (SMILES),Percent Effect
1,CSc1ccc(-c2nc(CN3CCC(NC(C)=O)C3)c(C)o2)cc1 (stereo not drawn),-8.203%
2,Cl.NCC(=O)N1CCCC1c1nccnc1Nc1ncccn1 (stereo not drawn),117.8%
3,CCCNC(=O)c1ncn2c1CN(CC(C)C)S(=O)(=O)c1ccccc1-2,51.12%
4,CCOCCCNC(=O)c1cc(Br)c2c(c1)OCCO2,-17.45%
5,Cc1nc2c(c(NCCc3nc4c(s3)CCCC4)n1)CCNCC2,7.698%
6,Cc1ccc(NC(=O)C2CSCN2C(=O)c2cc[nH]n2)c(C)c1 (stereo not drawn),9.143%
7,CC(C)N1CCCC(C(=O)NC(C)(C)c2nnc(N)s2)C1 (stereo not drawn),-13.81%
8,CNS(=O)(=O)c1ccc(CNC(=O)c2ccccn2)cc1,0.2857%
9,COc1cc(C(=O)N(C2CC2)C2CC(=O)NC2=O)ccc1C (stereo not drawn),-10.25%
10,O=c1ccc2c([nH]1)CCC(NS(=O)(=O)C1CC1)C2 (stereo not drawn),112.2%
11,NC(=O)c1csc(N2CCN(Cc3cccc4nsnc34)CC2)n1,-1.05%
12,CC(C)CC(CNC(=O)NCc1cc[nH]n1)N1CCOCC1 (stereo not drawn),6.619%
13,O=C(O)c1ccccc1-n1cc(CN2CCC(c3cc[nH]n3)C2)cn1 (stereo not drawn),122.2%
14,CC(=O)c1cc(CN2C[C@H]3CC[C@@H]2CN(S(C)(=O)=O)C3)cs1,11.24%
15,Cn1ccc(C(=O)NC2CCC23CCN(C(=O)C2CCOCC2)CC3)c1 (stereo not drawn),-10.05%
16,CN(C)C(C(=O)N1CCC(N2CCSCC2)CC1)c1ccccc1F (stereo not drawn),11.01%
17,CCOc1c(Br)cc(CNCCc2nnc3n2CCCCC3)cc1OC.Cl,15.42%
18,O=C(NCC1COCc2c(-c3ccncc3)nnn2C1)[C@H]1CCCO1.O=C(O)C(F)(F)F (stereo partly drawn),13.14%
19,O=C1CCNc2ccc(F)cc2CN1Cc1ccccc1,102.2%
20,Cc1ccc(N2CC3(COCCN(Cc4nccs4)C3)OCC2=O)s1.O=C(O)C(F)(F)F (stereo not drawn),-2.22%
21,CNC(=O)c1cccc(NC(=O)c2ccnc(N(C)C)c2)c1C,-1.756%
22,COCC(=O)N(Cc1cccnc1)CC1CCCN(C2CCCCC2)C1 (stereo not drawn),-12.35%
23,Cc1nn(C)c(C)c1CCC(=O)NCc1csc(N2CCCC2)n1,-4.027%
24,Cc1[nH]nc2ncc(C(=O)N3CCN(CC(C)(C)O)CC3)cc12,-29.67%
25,Cc1cc(-c2cnn(C)c2)ccc1OCC(N)=O,1.914%
26,Cc1cc(CNC(=O)NC(C)c2ccccc2)no1 (stereo not drawn),-4.939%
27,CNC(=O)c1cccc(Nc2cnn(C)c2)c1,-6.81%

row,Structure (SMILES),Percent Effect
1,O=C(Cn1cnc2cc3c(cc21)OCCCO3)NCCc1ccccc1,66.67%
2,CN(C)C(=O)c1cccn1-c1ccc2c(c1)OCCO2,99.12%
3,NC(=O)C1CCN(C(=O)c2ccccc2OCc2ccncc2)CC1,-0.6716%
4,CN(C)c1cccc(C2CCN(C3COCC3O)CC2)n1 (stereo not drawn),145.5%
5,Clc1ccccc1Cn1cc(CNC2CCc3ncnn3C2)cn1 (stereo not drawn),121.3%
6,N#Cc1cc(F)ccc1Cn1cncn1,9.511%
7,COc1ncccc1C(Cc1ccsc1)NC(=O)Cn1cccnc1=O (stereo not drawn),115.2%
8,CCc1ccc(CN2CCC(CNC(=O)c3ccc(C)nc3)C2)nc1 (stereo not drawn),20.32%
9,Cc1cc(Cl)ccc1C(=O)N[C@H]1CN(S(C)(=O)=O)C[C@@H]1C1CC1,11.67%
10,CCn1nc(C)c(CCn2ccnc2-c2cc3n(n2)CCCNC3)c1C,-7.012%
11,Nc1cc2c(nn1)CCN(C(=O)c1cccnc1Oc1ccccc1)C2,-19.15%
12,CC(=O)NCc1ccc(C(=O)N2CCCC2c2cnn(C)c2)o1 (stereo not drawn),4.332%
13,CCc1ccc(C2CCCCCN2C(=O)CNC(=O)NC2CC2)o1 (stereo not drawn),-27.64%
14,CC(C)(O)CCc1ccc(C(=O)NCCC2CCOC2)cc1 (stereo not drawn),-23.58%
15,CN(C)c1ncnc2c1CCN(c1cccc(F)c1)CC2,-12.67%
16,CCc1ccccc1NC(=O)c1cccc(N(C)S(C)(=O)=O)c1C,92%
17,CC1COc2ccccc2N1C(=O)c1ccnc(-n2cncn2)c1 (stereo not drawn),-16.23%
18,CCNC(=O)c1nnn(Cc2ccccc2)c1OC,0.7251%
19,Cc1cnccc1N1CCCN(C(=O)CCCc2cn[nH]c2)CC1,11.82%
20,CCOCC1CN(S(=O)(=O)c2cccc(C)c2)Cc2nccn2C1 (stereo not drawn),102.9%
21,O=C(NCCNC(=O)C1CCN(CC(F)(F)F)CC1)c1ccoc1,16.83%
22,CSCCNC(=O)c1cc(Br)cn1C(C)C,-6.324%
23,CCCc1cc(CN(C)C2CSCCSC2)n[nH]1,-33.01%
24,CCOC1CC2(CCN(C(=O)Cc3ccccn3)CC2)C1.O=C(O)C(F)(F)F,-13.33%
25,Cc1ccc(CN2CC[C@H]3C(=O)N(c4cccnc4)CCO[C@H]3C2)o1,-2.706%
26,CCN(CC)Cc1cnc2n1CCN(Cc1c(C)noc1C)CC2.O=C(O)C(F)(F)F.O=C(O)C(F)(F)F,-10.46%
